Results taken from PMC4336329 (PLoS ONE, 2015).
The whole screen tested about 310,000 compounds, of which about 14,000 (4.5%) showed an effect of 50% or more. Effects have a minus sign here. What follows is part of a selection rich in strong results, with near analogues and random picks from the rest.

biological target: human ether-à-go-go-related gene (hERG) potassium channel (human, UniProt Q12809); assay: primary screen, population patch clamp on CHO cells stably expressing hERG; higher = less effect of the substance
Sequence (Q12809 whole entry, looked up): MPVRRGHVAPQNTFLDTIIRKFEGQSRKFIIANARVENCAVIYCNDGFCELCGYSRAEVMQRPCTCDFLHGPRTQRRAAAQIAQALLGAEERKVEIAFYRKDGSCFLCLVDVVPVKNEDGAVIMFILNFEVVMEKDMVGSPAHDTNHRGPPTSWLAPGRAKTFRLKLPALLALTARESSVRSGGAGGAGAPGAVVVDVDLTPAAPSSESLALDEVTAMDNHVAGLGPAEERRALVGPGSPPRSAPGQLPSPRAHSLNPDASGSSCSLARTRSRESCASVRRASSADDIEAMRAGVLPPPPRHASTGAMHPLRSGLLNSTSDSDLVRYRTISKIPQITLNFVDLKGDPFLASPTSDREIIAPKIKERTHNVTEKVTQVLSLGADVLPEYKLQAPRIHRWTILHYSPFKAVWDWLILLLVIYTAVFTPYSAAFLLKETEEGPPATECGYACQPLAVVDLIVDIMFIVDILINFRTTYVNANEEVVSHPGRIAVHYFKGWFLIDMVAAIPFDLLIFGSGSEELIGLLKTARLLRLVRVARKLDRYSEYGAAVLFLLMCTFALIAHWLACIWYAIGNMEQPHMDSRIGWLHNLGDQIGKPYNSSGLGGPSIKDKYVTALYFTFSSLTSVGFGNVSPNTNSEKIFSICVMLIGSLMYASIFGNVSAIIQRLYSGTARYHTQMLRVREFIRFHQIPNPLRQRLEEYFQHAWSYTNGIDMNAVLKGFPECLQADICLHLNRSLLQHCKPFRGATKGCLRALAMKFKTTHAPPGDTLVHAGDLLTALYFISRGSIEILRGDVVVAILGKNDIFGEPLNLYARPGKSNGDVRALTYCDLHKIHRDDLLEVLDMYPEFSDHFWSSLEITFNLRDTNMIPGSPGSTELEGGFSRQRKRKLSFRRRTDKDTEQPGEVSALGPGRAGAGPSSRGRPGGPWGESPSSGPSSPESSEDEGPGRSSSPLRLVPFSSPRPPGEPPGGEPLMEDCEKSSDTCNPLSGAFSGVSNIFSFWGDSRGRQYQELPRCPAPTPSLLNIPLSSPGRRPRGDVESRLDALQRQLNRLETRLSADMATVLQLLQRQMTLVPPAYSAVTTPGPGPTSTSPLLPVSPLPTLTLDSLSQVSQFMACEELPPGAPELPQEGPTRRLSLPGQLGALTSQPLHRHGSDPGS
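Also: peak tail current of the secondary pulse compared with the same well before compound.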

Compound | hERG current change (%, negative = inhibition) at 10uM [%]
O=C(Cn1cc2c(n1)CCCCC2)NCc1ccccn1 | -2.69
Cc1ccc(CN2CCN(CC(=O)NCc3ccc(Cl)cc3)C2=O)cc1 | -50.4
O=C(NCCN1CCN(c2ccc([N+](=O)[O-])cc2)CC1)NCc1ccccc1 | -67.7
COc1ccc(NC(=O)c2cc(S(=O)(=O)N(C)C)ccc2N2CCCC2)cc1Cl | 12.7
Cc1ccccc1-n1nc(C)c2c(C(=O)NN)cc(-c3ccncc3)nc21 | 38.5
CCOC(=O)/C(=N\Nc1cc(Cl)ccc1Cl)N1CCN(C)CC1 | -16.9
O=C(NCCCn1ccnc1)C1CCCN(S(=O)(=O)c2cc(Cl)ccc2Cl)C1 (stereo not shown) | -60.3
O=C(CNC(=O)C(c1ccccc1)c1ccccc1)N/N=C/c1ccc(O)cc1O | -4.68
O=C(/C=C/c1ccccc1)NCCS(=O)(=O)N1CCN(c2ccccc2F)CC1 | -3.41
CC1CCc2[nH]c3ccc(C(=O)N(C)CC(=O)Nc4ccccc4C(F)(F)F)cc3c2C1 (stereo not shown) | 4.13
COc1cc2cc(Oc3ccc4ccc(=O)oc4c3)c(=O)oc2cc1OC(C)=O | 0.234
Cc1c(C(=O)N(CC(C)C)c2c(N)n(Cc3ccccc3)c(=O)[nH]c2=O)sc2nc3n(c(=O)c12)CCC3 | 7.27
CCOC(=O)c1cnn(-c2cc(Oc3ccccc3C)ncn2)c1N | 14.4
C/C=C\C=C/C(=O)Nc1cccc(C2=NOC3(C2)C[C@@H](C(N)=O)N(C(=O)COc2ccc(Cl)cc2)C3)c1 (stereo partly shown) | -7.47
CCCNC(=O)c1c(N)n(-c2cccc(OC)c2)c2nc3ccccc3nc12 | -5.21
O=C(N/N=C/c1ccco1)c1cc(-c2cccc3ccccc23)n[nH]1 | 7.01
CCOc1ccccc1N(CC(=O)NCCOC)C(=O)CCC(=O)Nc1ccccn1 | 19.6
CCN1CCN(CCNC(=O)c2ccc3c(c2)N(Cc2ccc(F)cc2)C(=O)/C(=C/c2ccccc2)S3)CC1 | -42.7
Cc1cc(CNC(=O)c2cccnc2Cl)c2ccccc2n1 | -2.82
Cc1ccc2nc(N3C(=O)C(O)=C(C(=O)c4ccco4)C3c3ccc(C)o3)sc2c1.O=C(O)C(=O)O (stereo not shown) | 1.65
COCCCn1c(C(=O)NC2CCCCC2C)cc2c(=O)n3cccc(C)c3nc21 (stereo not shown) | -12

Compound | hERG current change (%, negative = inhibition) at 10uM [%]
CCCCN1C(=O)c2ccc(C(=O)Nc3cccc(C)c3C)cc2C1=O | 17.2
Cc1nn(C)c(C)c1S(=O)(=O)N1CCCC(C(=O)N2CCN(c3ccc(Cl)cc3)CC2)C1 (stereo not shown) | -70.4
CSc1nc(N)nc(C(C)C)n1 | -5.59
CCN(CC)CCOc1nnc(-c2ccc(C)cc2)c2ccccc12 | -67.7
Cc1cc(S(=O)(=O)N2CCOCC2)ccc1OCC(=O)NCC1CCCO1 (stereo not shown) | -0.633
CCn1c(SCC(=O)Nc2ccc3c(c2)OCO3)nnc1-c1ccccc1O | 7.21
Cc1ccc(C2=NN(CCC(=O)N3CCC4(CC3)OCCO4)C(=O)CC2)cc1 | -57.5
Cc1cc(Cl)c(S(=O)(=O)Nc2ccc(Cl)cn2)cc1OCC(N)=O | -2.03
COc1ccccc1CN1CCN(Cc2nc(-c3ccc(C)cc3)oc2C)CC1 | -58.8
CC(C)Oc1ccc(NC(N)=O)cc1 | 1.14
CCOC(=O)C1CCCN(c2c(C(=O)c3ccccc3)cnc3ccc(OC)cc23)C1 (stereo not shown) | -37.5
Cc1ccc(-n2ncc3c2CC(C)(C)CC3NC(=O)CCc2cnn(C)c2)cc1 (stereo not shown) | -52.6
CC1CCN(c2c(NCC3CCC(C(=O)N4CCCC(C)C4)CC3)c(=O)c2=O)CC1 (stereo not shown) | 2.75
Cc1ccc(C(=O)N2CCN(c3cnn(C)c(=O)c3Cl)CC2)cc1 | -31.1
Cn1nc(C(=O)Nc2cccc(S(=O)(=O)N3CCCC3)c2)c2ccccc2c1=O | -4.87
Cc1sc2nc(CSCC(=O)Nc3c(F)cccc3F)[nH]c(=O)c2c1C | 7.01
O=C(NCCCN1CCCC1)c1cc(Sc2ccc(F)cc2)nc2ccccc12 | -74.1
C=C(C)C(=O)N1CC2(CC(c3cccc(NC(=O)/C(C)=C\C)c3)=NO2)C[C@H]1C(N)=O (stereo partly shown) | 2.26
CC(CNC(=O)CCC(=O)N1CCOc2ccccc21)c1ccccc1 (stereo not shown) | -9.84
CCO[C@@H]1OC(C(=O)N2CCN(C)CC2)=C[C@H](c2ccc(C(F)(F)F)cc2)[C@H]1CCCO | -1.51
O=C(CCN1CCCCC1)N/N=C/c1ccc(Br)cc1 | -77.8

Compound | hERG current change (%, negative = inhibition) at 10uM [%]
O=C(CN1CCN(Cc2ccc(Cl)cc2)C1=O)NCc1cccs1 | -57.6
O=C(c1ccc(CS(=O)Cc2ccc(Cl)cc2)o1)N1CCN(c2ccccc2)CC1 (stereo not shown) | -51.8
CCN(CC)c1ccc(N=Cc2ccc(N(CC)CC)cc2O)cc1 | 0.156
CC(=O)NC1CC2CCCC(C1)N2CC(=O)Nc1ccccc1 (stereo not shown) | 4.65
O=C(Nc1ccccc1N1CCN(C(=O)c2ccccc2)CC1)c1cc2ccccc2o1 | 9.86
COCCCNC(=O)c1cc2c(=O)n3cccc(C)c3nc2s1 | 7.44
CCCCOc1ccc(C(=O)Nc2cc(C)c(OCC(=O)N3CCOCC3)c(C)c2)cc1 | -24.8
Cc1nnc(SCc2nc3ccccc3s2)n1-c1ccccc1 | 2.82
O=C(N/N=C\c1ccc(F)cc1)c1cc(OCC(F)(F)F)ccc1OCC(F)(F)F | -21
O=C(CSc1nc2ccccc2c(=O)[nH]1)Nc1ccccc1C(F)(F)F | -2.68
CCOC(=O)C1=C(CN2CCN(C(=O)c3ccco3)CC2)NC(=O)NC1c1ccc(OC)cc1 (stereo not shown) | -64.9
CCN(CC)CCCSc1nc2ccccc2s1.O=C(O)C(=O)O | -31.9
O=C(COc1ccc(Cl)cc1)Nc1cccc(S(=O)(=O)NC2=NCCCCC2)c1 | -42.1
O=C(NC1CCN(Cc2ccccc2)CC1)c1ccccc1Cl | 1.15
Cc1oc(-c2cccc(C(F)(F)F)c2)nc1CN1CCN(c2ccccn2)CC1 | -52.5
Cc1cc(C)nc(N2CCC(C(=O)Nc3ccc4c(c3)OCO4)CC2)n1 | -5.31
COc1ccc(C)cc1Cn1nnc2ccccc21 | -4.34
COc1ccc(CN(CCc2ccccc2)Cc2ccccc2)cc1OC.O=C(O)C(=O)O | -9.99
CCOC(=O)Oc1ccc2oc(=O)cc(C)c2c1 | 15.9
